Reference: PubChem BioAssay (NCATS)
Results filed as inconclusive are left out. Active and inactive are the calls of the source. Unless noted, the call rests on the fitted dose curve; in most records, active means well fitted curve in the direction sought with a large enough effect; inconclusive means small, poorly fitted or top-dose-only effect, or another doubt; inactive means no such curve, though single readings can be large; an effect the other way counts as inactive or inconclusive.

Experiments:
[1] = target: Lysosomal acid glucosylceramidase (Homo sapiens) (UniProt P04062); test: Glucocerebrosidase-p2 (AID 348; in the data active means potency below about 10 µM; further: potency means the concentration at half of the fitted maximal effect); settings: purified GBA, blue fluorogenic substrate, 40 min
Procedure, shortened: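 Compounds titrated from 0.6 nM upwards against 0.2 nM enzyme in pH 5.9 citric acid/KH2PO4, taurocholate, tween-20; blue fluorogenic substrate 80 uM, 40 min room temperature, stopped and read Ex 365/Em 440 for AC50.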

[2] = target: Cytochrome P450 1A2 (Homo sapiens) (UniProt P05177); test: p450-cyp1a2 (AID 410; calls by dose curve; further: potency means the concentration at half of the fitted maximal effect;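 on activity change, negative = inhibition: -100% = full effect of reference inhibitor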); settings: recombinant CYP1A2, luciferin-ME demethylation, luminescence; series mostly up to 57 µM
Procedure, shortened: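 Inhibition was calculated relative to 57 uM furafylline (full inhibition). The reaction used human CYP1A2 at 20nM with Luciferin-ME at its Km, 100uM, driven by an NADPH-regenerating system for 60 min at room temperature.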

[3] = Stat Signaling Pathway (AID 446; active means well fitted curve in either direction with a large enough effect, not every such curve was filed as active;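 further: ME-180 cervical cancer cells given 40 pM IL-6 alongside compound; SIE-controlled beta-lactamase reporter measured as 460/530 nm FRET emission ratio; on the % scale 0 is the no-effect control and ±100 the full control effect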); settings: ME-180 SIE beta-lactamase reporter, IL-6 stimulated, 5 h; at 7.69 µM (top of the series) unless noted
Procedure, shortened: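 IL-6/STAT signaling read in ME-180 cells via an SIE beta-lactamase reporter. Stimulus was 40 pM IL-6 (its AC50) for 5 hrs, so both activation and inhibition register.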

[4] = target: Glucocorticoid receptor (Homo sapiens) (UniProt P04150); test: GR-GFP Redistribution (AID 450;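 active means compounds whose dose series gives a full or clear partial fitted curve of increased nuclear translocation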; further: potency means the concentration at half of the fitted maximal effect); settings: U2OS GR-GFP nuclear translocation, laser cytometry, 2 h
[5] = target: Glucocorticoid receptor (Homo sapiens) (UniProt P04150); test: GR-EFC Redistribution (AID 451; calls by dose curve; further: potency means the concentration at half of the fitted maximal effect); settings: CHO-K1 GR-EFC translocation, beta-gal luminescence, 2 h
Procedure, shortened: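 CHO-K1 cells stably expressing nuclear-localized β-gal enzyme acceptor and GR fused C-terminally to the enzyme donor fragment; ligand-driven nuclear translocation restores β-gal by complementation. Compounds titrated up to 46 uM final, 2 h at 37 °C; luminescence read.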

[6] = target: Mitogen-activated protein kinase 10 (Mus musculus) (UniProt Q61831); test: JNK3 AlphaScreen Assay (AID 530; active means well fitted curve in either direction with a large enough effect, not every such curve was filed as active;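 further: kinase came from lysate of stimulated human HepG2 cells; signal reports phosphorylation of biotinylated GST-cJun 1-79 at Ser73 with 10 µM ATP; on the % scale 0 is the no-effect control and ±100 the full control effect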); settings: JNK3 lysate, c-Jun phosphorylation; series mostly up to 57.1 µM
Procedure, shortened: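 JNK3 came from HepG2 lysates pre-activated with IL-1beta and TNF-alpha and phosphorylated biotinylated GST-cJun (1-79) at 10 uM ATP, pH 7.6, room temperature. Compounds were titrated. AlphaScreen signal used anti-phospho-cJun (Ser73) antibody.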

[7] = target: 3',5'-cyclic-AMP phosphodiesterase 4B (Homo sapiens) (UniProt Q07343); test: qHTS Assay for Inhibitors of PDE-IV (AID 607; active means well fitted activation curve with a large enough effect in the main read-out, with a control signal flat, not every such curve was filed as active; further: % of control where 0% means no effect); settings: HEK293 ACTOne CNG channel cells, membrane potential fluorescence; series mostly up to 22.9 µM
Procedure, shortened: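 Live HEK293 cells with a modified cyclic nucleotide-gated (CNG) channel report intracellular cAMP via membrane-potential dye fluorescence (ex 535/em 590 nm). Endogenous PDE-IV was targeted. Compounds were tested at up to 22.9 uM final; RO 20-1724 100 uM served as control.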

[8] = target: Cytochrome P450 3A4 (Homo sapiens) (UniProt P08684); test: qHTS Assay for Activators of Cytochrome P450 3A4 (AID 885); settings: recombinant CYP3A4, Luciferin-PPXE luminescence, 60 min; series mostly up to 57.1 µM; further: nearly all actives have a fitted effect of over 65% in size
Procedure, shortened: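 Quantitative HTS format: compounds preincubated with 20nM human CYP3A4 and Luciferin-PPXE substrate at KM, reaction started by NADPH regeneration, stopped after 60 min, luciferase luminescence read 20 min later.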

[9] = qHTS Assay for Lipid Storage Modulators (AID 1519; calls by dose curve; further: potency means the concentration at half of the fitted maximal effect); settings: Drosophila S3 cells, BODIPY lipid droplet/cell ratio, laser cytometry, cells loaded with oleic acid; for activity change, negative = inhibition: at 57.5 µM (top of the series)
Procedure, shortened: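 Cells seeded at 5,000 per well were treated with compounds over a concentration series and loaded with oleic acid (400 uM, as added). Lipid droplet fluorescence (488 nm excitation, 500-530 nm channel) was read by laser-scanning cytometry and normalized to 20 uM Triacsin C.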

[10] = target: Dual specificity protein kinase CLK4 (Homo sapiens) (UniProt Q9HAZ1); test: qHTS Assay for Inhibitors of CDC-like Kinase 4 (Kinase-Glo Assay) (AID 1770); settings: recombinant Clk4, Kinase-Glo ATP depletion luminescence; series mostly up to 66.7 µM; further: nearly all actives have a fitted effect of over 65% in size; further: potency means the concentration at half of the fitted maximal effect
Procedure, shortened: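 Luminescent ATP-depletion read-out (Kinase-Glo) after 4.5 h room-temperature reaction of Clk4 (25 nM final) with RS peptide (100 uM) and ATP (1 uM), pH 7.5 Tris buffer with MgCl2 and DTT.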

[11] = target: Dual specificity protein kinase CLK4 (Homo sapiens) (UniProt Q9HAZ1); test: qHTS Assay for Inhibitors of CDC-like Kinase 4 (ADP-Glo Assay) (AID 1771); settings: recombinant CLK4, ADP-Glo luminescence; series mostly up to 80 µM; further: nearly all actives have a fitted effect of over 70% in size; further: potency means the concentration at half of the fitted maximal effect
Procedure, shortened: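 Kinase reaction: Clk4 at 25 nM, RS repeat peptide substrate at 100 uM, ATP at 1 uM, 1 hr, room temperature. Product ADP detected as luciferase signal via ADP-Glo.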

[12] = target: Dual specificity protein kinase CLK4 (Homo sapiens) (UniProt Q9HAZ1); test: qHTS Assay for Inhibitors of CDC-like Kinase 4 (ADP-FP Assay) (AID 1795); settings: Transcreener ADP fluorescence polarization; series mostly up to 50 µM; further: nearly all actives have a fitted effect of over 60% in size; further: potency means the concentration at half of the fitted maximal effect
Procedure, shortened: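 Kinase activity was measured as ADP production using Transcreener orange tracer (4 nM) and ADP antibody (1 ug/mL) fluorescence polarization, with ADP calculated from a calibration curve. The 1 h reaction contained 6.25 nM Clk4, 1 uM ATP and 100 uM RS peptide at pH 7.5 with Mg2+.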

[13] = target: Ubiquitin carboxyl-terminal hydrolase 1 (Homo sapiens) (UniProt O94782); test: Inhibitors of USP1/UAF1: Pilot qHTS (AID 504865); settings: purified USP1/UAF1, Ub-rhodamine cleavage fluorescence; series mostly up to 54.9 µM;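 further: rhodamine fluorescence freed from ubiquitin-rhodamine substrate followed over time; top concentration of the series differs between compounds; on the % scale 0 is the no-effect control and ±100 the full control effect; nearly all actives have a fitted effect of over 35% in size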
Procedure, shortened: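 Deubiquitinase activity followed as kinetic rhodamine fluorescence release from 150 nM Ub-Rho. 1 nM USP1/UAF1 with compound, after 15 min room-temperature preincubation, in HEPES pH 7.8 buffer containing TCEP, EDTA, BSA and Tween-20.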

[14] = Primary qHTS for small molecule stabilizers of the endoplasmic reticulum resident proteome: Secreted ER Calcium Modulated Protein (SERCaMP) assay (AID 1508630); settings: SH-SY5Y GLuc-SERCaMP (Gaussia luciferase released on ER calcium loss) secretion, thapsigargin, luminescence; series mostly up to 38.4 µM; further: on the % scale 0 is the no-effect control and ±100 the full control effect
Procedure, shortened: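 GLuc-SERCaMP-expressing SH-SY5Y cells, pretreated 16 h with compound, are challenged with thapsigargin to empty ER calcium stores; after 4 h, coelenterazine is added directly to the medium and luminescence is imaged.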

[15] = qHTS Assay for Identification of Small Molecule Agonists for Hypoxia Response Element Signaling Pathway (AID 914; active means well fitted activation curve with a large enough effect in the signal ratio, with a control signal flat, not every such curve was filed as active; the % refers to the signal ratio; further: potency means the concentration at half of the fitted maximal effect); settings: ME-180 HRE-bla reporter, beta-lactamase ratio, CoCl2, 17 h; activation: stronger effect = higher value
Procedure, shortened: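 In Opti-MEM containing 0.5% dialyzed FBS and 10 mM HEPES, ME-180 HRE-bla cells received a compound titration and EC50 CoCl2. They were incubated 17 hours, then CCF4-loaded 2.5 hours at room temperature before ratio reading.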

[16] = AP1 Signaling Pathway (AID 357; active means well fitted curve in either direction with a large enough effect, not every such curve was filed as active;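 further: ME-180 reporter cells stimulated with EGF at its EC50 level; on the % scale 0 is the no-effect control and ±100 the full control effect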); settings: ME-180 (cervical carcinoma) AP-1-bla reporter, EGF-induced, beta-lactamase ratio, 5 h; at 7.69 µM (top of the series) unless noted
Procedure, shortened: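 Titration-series screen for positive or negative modulators of EC50 EGF-induced signaling in ME-180 cells carrying an AP-1-driven beta-lactamase reporter. After 5 hours at 37 degrees Celsius, CCF4 460nm/530nm emission ratio gave %Activity; AC50 values derived.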

[17] = NFAT Signaling Pathway (AID 444; active means well fitted curve in either direction with a large enough effect, not every such curve was filed as active); settings: Jurkat NFAT-bla M1, carbachol, beta-lactamase ratio, 5 h; at 7.69 µM (top of the series) unless noted
Procedure, shortened: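 Jurkat cells carrying an NFAT-driven β-lactamase reporter and co-transfected muscarinic M1 receptor were treated with compound plus carbachol (1 uM final, an EC50 level) for 5 h at 37 °C. CCF4 loading followed for 1 h at RT; 460/530 nm ratio gave %activity.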

[18] = measured here: cell count channel max response
[19] = measured here: lipid channel max response

Sequence of Cytochrome P450 1A2 (Homo sapiens) (P05177 whole entry, looked up): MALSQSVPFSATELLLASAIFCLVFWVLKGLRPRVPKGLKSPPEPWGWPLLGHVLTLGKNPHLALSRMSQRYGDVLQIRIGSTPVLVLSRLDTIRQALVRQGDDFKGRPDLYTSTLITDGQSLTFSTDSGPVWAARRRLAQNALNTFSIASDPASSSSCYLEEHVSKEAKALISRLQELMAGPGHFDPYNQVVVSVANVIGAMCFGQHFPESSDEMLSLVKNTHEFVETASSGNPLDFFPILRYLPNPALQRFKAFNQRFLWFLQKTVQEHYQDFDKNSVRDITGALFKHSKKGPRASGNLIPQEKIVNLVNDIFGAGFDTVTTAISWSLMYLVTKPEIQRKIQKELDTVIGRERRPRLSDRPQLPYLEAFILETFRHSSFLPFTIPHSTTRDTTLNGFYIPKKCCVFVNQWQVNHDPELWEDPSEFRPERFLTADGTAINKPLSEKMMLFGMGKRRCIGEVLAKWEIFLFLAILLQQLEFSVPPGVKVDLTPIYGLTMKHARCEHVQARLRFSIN
Sequence of Dual specificity protein kinase CLK4 (Homo sapiens) (Q9HAZ1 whole entry, looked up): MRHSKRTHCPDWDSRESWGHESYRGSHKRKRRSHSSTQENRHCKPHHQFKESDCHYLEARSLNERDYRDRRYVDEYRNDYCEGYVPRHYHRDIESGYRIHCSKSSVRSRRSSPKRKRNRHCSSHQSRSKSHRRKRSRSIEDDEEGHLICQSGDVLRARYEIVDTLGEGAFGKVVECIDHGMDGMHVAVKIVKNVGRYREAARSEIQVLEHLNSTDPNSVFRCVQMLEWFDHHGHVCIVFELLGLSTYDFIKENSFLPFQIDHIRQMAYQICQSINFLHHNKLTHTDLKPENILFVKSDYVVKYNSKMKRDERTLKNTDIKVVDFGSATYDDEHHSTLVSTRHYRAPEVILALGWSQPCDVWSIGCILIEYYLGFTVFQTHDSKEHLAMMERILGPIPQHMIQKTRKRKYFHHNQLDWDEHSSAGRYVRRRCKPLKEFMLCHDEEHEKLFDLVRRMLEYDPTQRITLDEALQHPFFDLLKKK
Sequence of Lysosomal acid glucosylceramidase (Homo sapiens) (P04062 whole entry, looked up): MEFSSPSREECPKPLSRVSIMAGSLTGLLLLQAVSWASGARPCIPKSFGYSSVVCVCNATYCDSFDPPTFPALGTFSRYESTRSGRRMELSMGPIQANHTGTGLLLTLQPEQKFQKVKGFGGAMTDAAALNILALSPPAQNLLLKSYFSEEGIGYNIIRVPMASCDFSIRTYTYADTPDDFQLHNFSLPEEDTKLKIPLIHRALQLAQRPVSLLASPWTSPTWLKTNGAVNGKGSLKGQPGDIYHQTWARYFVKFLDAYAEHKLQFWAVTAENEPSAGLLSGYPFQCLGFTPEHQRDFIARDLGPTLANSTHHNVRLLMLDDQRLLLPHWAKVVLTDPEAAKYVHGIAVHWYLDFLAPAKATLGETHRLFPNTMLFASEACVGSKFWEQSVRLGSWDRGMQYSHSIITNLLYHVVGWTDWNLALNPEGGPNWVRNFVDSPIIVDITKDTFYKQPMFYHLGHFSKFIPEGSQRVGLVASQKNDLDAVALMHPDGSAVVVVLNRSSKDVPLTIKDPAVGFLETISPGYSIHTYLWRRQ
Sequence of Glucocorticoid receptor (Homo sapiens) (P04150 whole entry, looked up, the tested form may be a part): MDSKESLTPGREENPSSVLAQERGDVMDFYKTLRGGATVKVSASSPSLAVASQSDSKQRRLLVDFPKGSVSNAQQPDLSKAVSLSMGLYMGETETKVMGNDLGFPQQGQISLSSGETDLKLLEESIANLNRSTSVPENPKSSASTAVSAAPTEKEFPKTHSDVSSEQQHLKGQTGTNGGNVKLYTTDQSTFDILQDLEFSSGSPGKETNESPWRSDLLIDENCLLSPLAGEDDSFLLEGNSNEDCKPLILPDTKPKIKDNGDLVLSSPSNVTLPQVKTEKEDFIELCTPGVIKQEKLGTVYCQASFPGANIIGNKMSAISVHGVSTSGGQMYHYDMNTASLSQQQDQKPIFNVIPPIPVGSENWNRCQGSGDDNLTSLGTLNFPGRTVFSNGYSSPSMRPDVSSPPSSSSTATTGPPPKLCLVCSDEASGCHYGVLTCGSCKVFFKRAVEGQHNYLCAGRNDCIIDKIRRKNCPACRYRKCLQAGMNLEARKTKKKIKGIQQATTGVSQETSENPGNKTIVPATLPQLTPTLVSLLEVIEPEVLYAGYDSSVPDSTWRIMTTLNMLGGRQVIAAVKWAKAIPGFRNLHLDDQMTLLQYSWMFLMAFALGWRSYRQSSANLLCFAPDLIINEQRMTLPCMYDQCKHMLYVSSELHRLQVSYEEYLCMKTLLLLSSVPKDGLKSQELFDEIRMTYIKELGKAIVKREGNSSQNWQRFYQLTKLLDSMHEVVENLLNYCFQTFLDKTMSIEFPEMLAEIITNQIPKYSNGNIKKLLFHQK
Sequence of Ubiquitin carboxyl-terminal hydrolase 1 (Homo sapiens) (O94782 whole entry, looked up): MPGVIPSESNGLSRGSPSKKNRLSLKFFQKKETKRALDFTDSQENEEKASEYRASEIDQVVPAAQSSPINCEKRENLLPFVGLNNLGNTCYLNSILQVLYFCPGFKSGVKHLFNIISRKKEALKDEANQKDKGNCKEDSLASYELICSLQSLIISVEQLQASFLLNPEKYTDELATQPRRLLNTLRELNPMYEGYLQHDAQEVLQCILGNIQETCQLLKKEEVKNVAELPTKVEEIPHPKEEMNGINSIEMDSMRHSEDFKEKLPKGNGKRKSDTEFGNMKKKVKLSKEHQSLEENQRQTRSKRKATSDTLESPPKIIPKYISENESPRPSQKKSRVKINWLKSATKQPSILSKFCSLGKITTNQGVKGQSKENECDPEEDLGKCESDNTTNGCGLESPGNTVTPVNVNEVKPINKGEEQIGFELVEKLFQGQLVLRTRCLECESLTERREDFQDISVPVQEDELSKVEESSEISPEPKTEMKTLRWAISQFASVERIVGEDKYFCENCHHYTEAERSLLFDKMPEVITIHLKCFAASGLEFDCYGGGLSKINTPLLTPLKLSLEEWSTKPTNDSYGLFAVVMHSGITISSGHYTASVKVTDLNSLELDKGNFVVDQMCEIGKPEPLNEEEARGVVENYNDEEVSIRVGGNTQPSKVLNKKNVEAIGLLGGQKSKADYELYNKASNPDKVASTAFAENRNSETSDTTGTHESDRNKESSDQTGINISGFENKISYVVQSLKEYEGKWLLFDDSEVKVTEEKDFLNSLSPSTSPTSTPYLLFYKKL
Sequence of Cytochrome P450 3A4 (Homo sapiens) (P08684 whole entry, looked up): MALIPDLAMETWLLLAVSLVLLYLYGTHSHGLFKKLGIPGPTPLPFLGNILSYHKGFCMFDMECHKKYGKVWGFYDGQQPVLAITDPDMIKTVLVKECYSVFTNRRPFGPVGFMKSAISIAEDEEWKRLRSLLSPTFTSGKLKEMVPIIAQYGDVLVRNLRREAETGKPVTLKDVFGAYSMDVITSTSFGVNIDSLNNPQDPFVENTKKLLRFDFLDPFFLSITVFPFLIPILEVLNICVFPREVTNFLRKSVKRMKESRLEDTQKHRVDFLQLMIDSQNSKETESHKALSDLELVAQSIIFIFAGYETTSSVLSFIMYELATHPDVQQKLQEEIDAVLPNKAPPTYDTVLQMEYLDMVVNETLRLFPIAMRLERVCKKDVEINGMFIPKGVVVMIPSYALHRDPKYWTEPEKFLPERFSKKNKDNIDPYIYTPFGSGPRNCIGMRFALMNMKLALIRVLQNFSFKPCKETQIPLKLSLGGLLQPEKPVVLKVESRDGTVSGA
Sequence of 3',5'-cyclic-AMP phosphodiesterase 4B (Homo sapiens) (Q07343 whole entry, looked up): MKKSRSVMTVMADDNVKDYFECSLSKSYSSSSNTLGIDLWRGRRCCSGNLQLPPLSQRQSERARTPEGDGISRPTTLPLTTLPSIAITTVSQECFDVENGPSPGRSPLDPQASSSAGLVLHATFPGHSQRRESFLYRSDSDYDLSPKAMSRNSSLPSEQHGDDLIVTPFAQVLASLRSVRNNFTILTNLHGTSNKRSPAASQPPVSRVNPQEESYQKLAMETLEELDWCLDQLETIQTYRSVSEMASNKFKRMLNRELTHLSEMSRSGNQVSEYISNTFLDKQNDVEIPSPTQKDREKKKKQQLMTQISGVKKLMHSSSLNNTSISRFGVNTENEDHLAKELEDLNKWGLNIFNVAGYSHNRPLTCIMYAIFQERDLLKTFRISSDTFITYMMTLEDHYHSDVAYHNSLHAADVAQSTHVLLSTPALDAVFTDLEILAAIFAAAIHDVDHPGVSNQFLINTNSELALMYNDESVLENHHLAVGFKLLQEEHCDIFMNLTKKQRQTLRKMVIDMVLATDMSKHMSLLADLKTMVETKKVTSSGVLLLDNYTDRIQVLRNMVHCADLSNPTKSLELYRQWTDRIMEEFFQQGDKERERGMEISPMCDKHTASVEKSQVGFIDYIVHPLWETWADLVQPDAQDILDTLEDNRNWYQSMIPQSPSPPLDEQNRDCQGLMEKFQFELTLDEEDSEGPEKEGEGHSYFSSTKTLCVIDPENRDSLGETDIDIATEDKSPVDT

Row | Compound | Potency [1] | Potency [2] | activity, negative = inhibition [3] | Potency [4] | Potency [5] | outcome [6] | Potency [7] | Potency [8] | activity change, negative = inhibition [9] | max response [9, 18] | max response [9, 19] | Potency [10] | Potency [11] | Potency [12] | Potency [13] | Potency [14] | Potency [15] | activity change, negative = inhibition [16] | activity change, negative = inhibition [17] | Potency [9]
1 | CS(=O)(=O)Nc1cccc(-c2ccc3ncnc(Nc4ccccc4)c3c2)c1 | > 11.4 µM (inactive) | 1 µM (active) | -2.27% (inactive) | > 46 µM (inactive) | > 46 µM (inactive) | inactive | inactive | inactive | 5.6% (inactive) | 6.09% | 11.8% | 15.8 µM (active) | 14.1 µM (active) | 14.1 µM (active) | inactive | inactive | – | – | – | –
2 | CN1CCN(c2ncc3nc(-c4cc(F)cc(F)c4)c(=O)n(CCc4ccccc4)c3n2)CC1 | > 11.4 µM (inactive) | inactive | – | > 9.22 µM (inactive) | > 46 µM (inactive) | inactive | inactive | inactive | -3.87% (inactive) | 10.6% | 3.66% | inactive | inactive | inactive | inactive | inactive | 3.16 µM (active) | – | – | –
3 | CN(C)Cc1ccccc1-c1cncnc1Nc1ccccc1 | > 11.4 µM (inactive) | – | 13.5% (inactive) | > 46 µM (inactive) | > 46 µM (inactive) | inactive | inactive | – | 5.53% (inactive) | 18.6% | 26.9% | inactive | inactive | inactive | inactive | inactive | – | 7.98% (inactive) | – | –
4 | O=c1c(-c2ccc(Cl)cc2)nc2cnc(N3CCNCC3)nc2n1Cc1cccs1 | > 11.4 µM (inactive) | 12.6 µM (active) | – | > 9.22 µM (inactive) | > 46 µM (inactive) | – | inactive | inactive | 0.33% (inactive) | -11.5% | -12.6% | inactive | inactive | inactive | – | inactive | – | – | – | –
5 | CN(C)c1ncc2nc(-c3ccccc3)c(=O)n(Cc3ccc(F)cc3)c2n1 | > 11.4 µM (inactive) | 12.6 µM (active) | 178% [activator] (active) | – | > 46 µM (inactive) | – | inactive | – | 0.549% (inactive) | 7.88% | 4.69% | inactive | inactive | inactive | inactive | inactive | 0.501 µM (active) | – | – | –
6 | CNc1nc(-c2ccccc2CN(C)C)nc2ccccc12 | > 11.4 µM (inactive) | 3.16 µM (active) | 17.3% (inactive) | – | > 46 µM (inactive) | inactive | – | inactive | 1.92% (inactive) | 7.86% | 7.77% | inactive | inactive | inactive | – | inactive | – | – | -2.05% (inactive) | –
7 | O=c1c(-c2ccccc2)nc2cnc(Nc3ccccc3)nc2n1Cc1cccs1 | > 11.4 µM (inactive) | – | – | > 9.22 µM (inactive) | > 46 µM (inactive) | inactive | – | – | -3.34% (inactive) | 8.31% | 4.81% | inactive | inactive | inactive | inactive | inactive | – | -15.4% (inactive) | – | –
8 | COc1ccc(-c2nc3cnc(Nc4ccccc4)nc3n(C[C@H]3CCCO3)c2=O)cc1 | > 11.4 µM (inactive) | – | – | > 9.22 µM (inactive) | > 46 µM (inactive) | inactive | – | – | – | 2.79% | -87.2% | inactive | inactive | inactive | inactive | inactive | – | 26.1% (inactive) | – | 11.2 µM (active)
9 | Cn1cc(-c2nc3cnc(N4CCNCC4)nc3n(CCC#N)c2=O)c2ccccc21 | > 11.4 µM (inactive) | – | – | > 9.22 µM (inactive) | > 46 µM (inactive) | inactive | inactive | – | 1.65% (inactive) | -3.78% | -5% | inactive | inactive | inactive | inactive | inactive | 3.16 µM (active) | 14.5% (inactive) | 1.75% (inactive) | –
10 | CN(C)c1ncnc2ccc(-c3ccoc3)cc12 | > 11.4 µM (inactive) | 0.794 µM (active) | – | – | > 46 µM (inactive) | inactive | – | inactive | 1.41% (inactive) | 30.5% | 29.1% | 0.501 µM (active) | 0.562 µM (active) | 0.178 µM (active) | – | inactive | – | – | 1.35% (inactive) | –
11 | COc1cccc(Cn2c(=O)c(-c3cccc(C#N)c3)nc3cnc(N4CCN(C)CC4)nc32)c1 | > 11.4 µM (inactive) | inactive | – | > 9.22 µM (inactive) | > 46 µM (inactive) | inactive | inactive | inactive | 2.54% (inactive) | 21.5% | 24.1% | inactive | inactive | inactive | inactive | inactive | 3.16 µM (active) | – | – | –
12 | COc1ccc(-c2nc3cnc(Nc4ccccc4)nc3n(Cc3cccs3)c2=O)cc1 | > 11.4 µM (inactive) | – | – | > 9.22 µM (inactive) | > 46 µM (inactive) | inactive | inactive | – | 0.81% (inactive) | 23.8% | 23.5% | inactive | inactive | inactive | inactive | inactive | 3.16 µM (active) | 19.7% (inactive) | 23.4% (inactive) | –
13 | COc1ncc2nc(-c3cccs3)c(=O)n(CCc3ccccc3)c2n1 | > 11.4 µM (inactive) | 1.26 µM (active) | – | > 9.22 µM (inactive) | > 46 µM (inactive) | inactive | – | inactive | 2.39% (inactive) | -3.52% | -2.93% | inactive | inactive | inactive | – | inactive | 3.16 µM (active) | – | 11.4% (inactive) | –
